These results are taken from PubChem BioAssay (Tox21).

Molecules are shown by their SMILES. Records with an inconclusive call do not appear. Unmarked numbers belong to inactive results. Calls come from the whole dose curve; as a rule, active = well fitted inhibition curve with a large enough effect in the repeat runs; inconclusive = weak or mixed curves, or effect the other way; inactive = no such curve, though single readings can be large or run the other way.
% is set by controls: 0 for no effect and ±100 for the full control effect.

For this assay, the target named is Androgen receptor (Homo sapiens) (UniProt P10275). The experiment in a line: qHTS assay to identify small molecule antagonists of the androgen receptor (AR) signaling pathway using the MDA cell line (AID 743042; note: nearly all actives have a fitted effect of over 55% in size). Particulars: MDA-kb2 AR-luc, MMTV luciferase, R1881 antagonist, 16 h; series mostly up to 70.3 µM; activity change, negative = inhibition: at the top concentration. A digest of the protocol: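 Antagonist mode: compounds plus R1881 agonist added to MDA-kb2 AR-luc cells, incubated 16 h at 37C. Luciferase reporter luminescence quantified, with multiplexed CellTiter-Fluor readout for cell viability.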
Sequence of Androgen receptor (Homo sapiens) (P10275 whole entry, looked up): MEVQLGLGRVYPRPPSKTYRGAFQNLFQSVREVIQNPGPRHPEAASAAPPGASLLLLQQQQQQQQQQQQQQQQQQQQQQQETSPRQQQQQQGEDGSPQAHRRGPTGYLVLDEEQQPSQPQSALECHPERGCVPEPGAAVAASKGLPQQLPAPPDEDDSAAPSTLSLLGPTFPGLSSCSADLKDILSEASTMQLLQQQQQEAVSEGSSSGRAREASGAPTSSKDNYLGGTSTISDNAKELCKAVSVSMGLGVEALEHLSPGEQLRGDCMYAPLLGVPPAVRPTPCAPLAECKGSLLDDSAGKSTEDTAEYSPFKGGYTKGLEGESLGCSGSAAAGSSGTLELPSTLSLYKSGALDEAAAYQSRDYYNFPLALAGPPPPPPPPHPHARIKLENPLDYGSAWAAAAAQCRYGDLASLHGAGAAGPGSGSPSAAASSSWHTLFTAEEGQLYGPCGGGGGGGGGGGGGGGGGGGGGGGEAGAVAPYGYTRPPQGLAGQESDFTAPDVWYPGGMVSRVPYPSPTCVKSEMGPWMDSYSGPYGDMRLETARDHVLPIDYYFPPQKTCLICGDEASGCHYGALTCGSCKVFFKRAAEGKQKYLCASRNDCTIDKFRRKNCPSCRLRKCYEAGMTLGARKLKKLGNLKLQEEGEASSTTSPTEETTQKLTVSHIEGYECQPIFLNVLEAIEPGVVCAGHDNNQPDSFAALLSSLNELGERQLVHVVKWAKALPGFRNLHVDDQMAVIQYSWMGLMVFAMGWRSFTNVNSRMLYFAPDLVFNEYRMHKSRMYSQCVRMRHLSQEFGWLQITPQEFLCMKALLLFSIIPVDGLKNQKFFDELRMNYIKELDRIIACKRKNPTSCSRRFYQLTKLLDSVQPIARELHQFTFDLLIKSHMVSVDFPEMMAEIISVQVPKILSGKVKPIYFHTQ
Background: qHTS replaces the single test concentration by a dilution series.
Turning to `CC(C)CCCCCCc1ccc(OCCOCCO)cc1`, the “activity change, negative = inhibition” value is 11.2% [at 95 µM].
Regarding `Cc1c(C(=O)NCCO)[n+](=O)c2ccccc2n1[O-]`, the “activity change, negative = inhibition” value is -1.21%.
Regarding `CCCCCOc1ccc(C2SC(=O)NC2=O)cc1OCC` (stereo not given), the “activity change, negative = inhibition” value is 33.4%.
The figure for `CC1(O)CSC(C)(O)CS1` (stereo not given) is -15.9%; for `OCCN(CCO)CCN(CCO)CCO` it is 4.28%.
